Data: the supplement of paper PMC8975748
Structures can show the parent of a compound that is named as a salt.

Each compound was assayed on Saccharomyces cerevisiae BY4741 SeMeCo community (assay: z-score of subpopulation abundance vs DMSO median, subpopulation auxotrophic for LUM; higher = larger share of this subpopulation than in DMSO controls). Conditions: 10 µM; 24 h; SM minimal medium; subpopulation (auxotrophy): LUM.
Protocol: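 Fluorescent four-plasmid SeMeCo (self-establishing metabolically cooperating S. cerevisiae BY4741 community; plasmids pH-mRuby2, pL-mWasabi, pU-eCFP, pM-TagRFP657) was grown 24 h in minimal SM medium with each Selleck FDA-approved drug at 10 µM in 384-well plates. Cells were fixed and imaged by high-content confocal microscopy. For each auxotrophic subpopulation (and the prototroph), a z-score gives the deviation from the DMSO vehicle-control population median.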

SMILES	z-score of subpopulation abundance
CSc1nc2cc(Cl)c(Oc3cccc(Cl)c3Cl)cc2[nH]1 [Triclabendazole]	1.09
CC(C)c1nc(N(C)S(C)(=O)=O)nc(-c2ccc(F)cc2)c1/C=C/[C@@H](O)C[C@@H](O)CC(=O)O [Rosuvastatin Calcium]	1.01
Cc1noc(NS(=O)(=O)c2ccc(N)cc2)c1C [Sulfisoxazole]	1.7
CN(C)CCCN1c2ccccc2Sc2ccccc21 [Promazine hydrochloride]	0.25
CCCCCCCCCC(=O)N[C@@H](Cc1c[nH]c2ccccc12)C(=O)N[C@H](CC(N)=O)C(=O)N[C@@H](CC(=O)O)C(=O)N[C@@H]1C(=O)NCC(=O)N[C@@H](CCCN)C(=O)N[C@@H](CC(=O)O)C(=O)N[C@H](C)C(=O)N[C@@H](CC(=O)O)C(=O)NCC(=O)N[C@H](CO)C(=O)N[C@@H]([C@H](C)CC(=O)O)C(=O)N[C@@H](CC(=O)c2ccccc2N)C(=O)O[C@@H]1C [Daptomycin]	1.02
CCN1CCCC1CNC(=O)c1cc(S(N)(=O)=O)ccc1OC (stereo not given) [Sulpiride]	0.04
O=C(CCCN1CCN(c2ccccn2)CC1)c1ccc(F)cc1 [Azaperone]	0.38
COC(=O)C1=C(C)NC(C)=C(C(=O)OCC(C)C)C1c1ccccc1[N+](=O)[O-] (stereo not given) [Nisoldipine]	0.88
O=C1NC(=O)C(c2ccccc2)(c2ccccc2)N1 [Phenytoin]	0.38
Cc1cc(NS(=O)(=O)c2ccc(N)cc2)nc(C)n1 [sulfaisodimidine]	0.42
NC(CO)(CO)CO [Trometamol]	0.42
Nc1ccc(C(=O)O)c(O)c1 [4-Aminosalicylic acid]	-1.15
CC(=O)OCC1=C(C(=O)O)N2C(=O)[C@@H](NC(=O)Cc3cccs3)[C@H]2SC1 [Cephalothin]	-0.19
CN(C/C=C/C#CC(C)(C)C)Cc1cccc2ccccc12 [Terbinafine HCl]	0.47
Cc1ccc(Cl)c(Nc2ccccc2C(=O)O)c1Cl [Meclofenamate Sodium]	-0.74
CC1(C)S[C@@H]2[C@H](NC(=O)[C@H](N)c3ccccc3)C(=O)N2[C@H]1C(=O)OCOC(=O)[C@@H]1N2C(=O)C[C@H]2S(=O)(=O)C1(C)C [Sultamicillin Tosylate]	-0.41
CCS(=O)(=O)CCn1c([N+](=O)[O-])cnc1C [Tinidazole]	-0.2
CN(C)CC(c1ccc(O)cc1)C1(O)CCCCC1 (stereo not given) [Desvenlafaxine]	-0.64
CCN1CC(CCN2CCOCC2)C(c2ccccc2)(c2ccccc2)C1=O (stereo not given) [Doxapram HCl]	-0.43
O=C(O)CCNC(=O)c1ccccc1 [Betamipron]	-0.64

SMILES	z-score of subpopulation abundance
Cc1cc(NS(=O)(=O)c2ccc(N)cc2)no1 [Sulfamethoxazole sodium]	-0.34
COc1cccc(CCc2ccccc2OCC(CN(C)C)OC(=O)CCC(=O)O)c1 (stereo not given) [Sarpogrelate hydrochloride]	-0.21
Oc1ccc([C@H]2COc3cc(O)ccc3C2)cc1 [Equol]	-0.14
Cc1cc(O)c(C(=O)N[C@@H](C(=O)N[C@@H]2C(=O)N3C(C(=O)O)=C(CSc4nnnn4C)CS[C@H]23)c2ccc(O)cc2)cn1 [Cefpiramide sodium]	-0.42
COc1ccc(C(=O)NCc2ccc(OCCN(C)C)cc2)cc1OC [Itopride hydrochloride]	0.15
CCCOc1ccc2c(c1)CC[C@@H]1[C@@H]2CC[C@]2(C)[C@@H](OC)CC[C@@H]12 [Promestriene]	1.34
CO/N=C(\C(=O)N[C@@H]1C(=O)N2C(C(=O)[O-])=C(C[N+]3(C)CCCC3)CS[C@H]12)c1csc(N)n1 [Cefepime Dihydrochloride Monohydrate]	1.06
Clc1ccc(COC(Cn2ccnc2)c2ccc(Cl)cc2Cl)c(Cl)c1 (stereo not given) [Miconazole Nitrate]	0.15
CC1(C)S[C@@H]2[C@H](NC(=O)C(C(=O)O)c3ccccc3)C(=O)N2[C@H]1C(=O)O (stereo not given in full) [Carbenicillin disodium]	-0.76
CCCCCCCCCC(=O)NC1C(Oc2c3cc4cc2Oc2ccc(cc2Cl)C(OC2OC(CO)C(O)C(O)C2NC(C)=O)C2NC(=O)C(NC(=O)C4NC(=O)C4NC(=O)C(Cc5ccc(c(Cl)c5)O3)NC(=O)C(N)c3ccc(O)c(c3)Oc3cc(O)cc4c3)c3ccc(O)c(c3)-c3c(OC4OC(CO)C(O)C(O)C4O)cc(O)cc3C(C(=O)O)NC2=O)OC(CO)C(O)C1O (stereo not given) [Teicoplanin]	0.85
O=C(c1ccc(OCCN2CCCCC2)cc1)c1c(-c2ccc(O)cc2)sc2cc(O)ccc12 [Raloxifene HCl]	-0.24
CC1(C)S[C@@H]2[C@H](NC(=O)[C@H](N)c3ccccc3)C(=O)N2[C@H]1C(=O)O [Ampicillin sodium]	-0.14
CC[C@H](c1ccc(O)cc1)[C@@H](CC)c1ccc(O)cc1 [Hexestrol]	-1.39
Cc1ccc(C(=O)C(C)CN2CCCCC2)cc1 (stereo not given) [Tolperisone HCl]	-0.71
OC(Cn1cncn1)(Cn1cncn1)c1ccc(F)cc1F [Fluconazole]	-0.64
CC1(C)S[C@@H]2[C@H](NC(=O)[C@H](N)c3ccc(O)cc3)C(=O)N2[C@H]1C(=O)O [Amoxicillin trihydrate]	0.38
C[C@H]1COc2c(C3(N)CC3)c(F)cc3c(=O)c(C(=O)O)cn1c23 [Pazufloxacin mesylate]	-0.3
Nc1nnc(-c2cccc(Cl)c2Cl)c(N)n1 [Lamotrigine]	1.86
CCC(=O)O[C@@H]1CC(=O)O[C@H](C)C/C=C/C=C/[C@H](O)[C@H](C)C[C@H](CC=O)[C@H](O[C@@H]2O[C@H](C)[C@@H](O[C@H]3C[C@@](C)(O)[C@@H](OC(=O)CC)[C@H](C)O3)[C@H](N(C)C)[C@H]2O)[C@H]1OC [Midecamycin]	-0.4
COc1ccc2cc(C(=O)O)ccc2c1 [6-Methoxy-2-naphthoic acid]	-0.89
